Holding throughout (assay): qHTS profiling for inhibitors of Plasmodium falciparum proliferation (AID 504749); note: nearly all actives have a fitted effect of over 60% in size
Settings in all cases: P. falciparum in erythrocytes, SYBR Green DNA, 72 h; series mostly up to 28.7 µM

One assay concerns AA1029. Summed up: (§1)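 P. falciparum-infected erythrocytes (0.3% parasitemia, 2.5% hematocrit final) were exposed to compounds for 72 h at 37 C in 5% CO2, then lysed with SYBR Green buffer overnight at room temperature; parasite DNA fluorescence was normalized to artemisinin and DMSO controls.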
A further assay concerns ATS95. Summed up: as §1
For the next assay, the system named is C2A. Summed up: as §1
The test system of another assay is CP211. Summed up: as §1
In another assay the test system is CP215. Summed up:
as §1

A further assay concerns CP217. Summed up:
as §1

The subject of the next assay is CP250. Summed up: as §1
In another assay the test system is CP252. Summed up:
as §1

The subject of another assay is CP256. Summed up: as §1
Another assay has as its system CP260. Summed up: as §1
The next assay has as its system CP262. Summed up: as §1
The next assay concerns CP265. Summed up: as §1
The next assay deals with CP291. Summed up: as §1
The subject of another assay is CP315. Summed up:
as §1

For the next assay, the system named is Dd2. Summed up:
as §1

In a further assay the test system is FAB9. Summed up: as §1
For a further assay, the system named is ICS. Summed up: as §1
For the next assay, the system named is N140. Summed up:
as §1

For the next assay, the system named is SC27B. Summed up: as §1
For a further assay, the system named is TAB165. Summed up:
as §1

Results filed as inconclusive are left out. Active and inactive are the calls of the source. Calls come from the whole dose curve; as a rule, active = well fitted inhibition curve with a large enough effect; inconclusive = small, poorly fitted or top-dose-only effect; inactive = flat fitted curve, though single readings scatter.
Potency is the fitted concentration of half-maximal effect.

`CC(=O)NC1[C@H](O)C[C@@](O)(C(=O)O)O[C@H]1[C@H](O)[C@H](O)CO` (stereo not given in full): the Potency entry in the assay with AA1029, in the assay on ATS95, in the assay with C2A, in the assay with CP211, with CP215 and in the assay on CP217 was “inactive” throughout. In addition, the Potency result in the assay on CP250, with CP252, with CP256, in the assay on CP260, in the assay on CP262 and in the assay on CP265 was “inactive” throughout. In addition, the Potency result in the assay on CP291, in the assay on CP315, in the assay with Dd2, in the assay on FAB9, in the assay on ICS and with N140 was “inactive” each time. Moreover, the Potency entry in the assay on SC27B and in the assay with TAB165 was “inactive” each time.
`O=[N+]([O-])O[C@H]1CO[C@H]2[C@@H]1OC[C@H]2O`: the Potency entry with AA1029, in the assay with ATS95, in the assay with C2A, in the assay with CP211, in the assay with CP215 and in the assay with CP217 was “inactive” throughout. Besides, the Potency entry in the assay with CP250, with CP252, in the assay with CP256, in the assay on CP260, with CP262 and with CP265 was “inactive” each time. Moreover, the Potency entry in the assay on CP291, in the assay on CP315, in the assay on Dd2, in the assay with FAB9, with ICS and with N140 was “inactive” in each case. The Potency entry with SC27B and in the assay on TAB165 was “inactive” each time.
Regarding `C=C(NCc1ccccc1)c1ccccc1O`, the Potency entry in the assay with AA1029, in the assay with ATS95, with C2A, in the assay on CP211, in the assay on CP215 and with CP217 was “inactive” throughout. Moreover, the Potency result with CP250, with CP252, with CP256, in the assay on CP260, with CP262 and in the assay with CP265 was “inactive” in each case. In addition, the Potency entry in the assay on CP291, in the assay with CP315, in the assay on Dd2, in the assay with FAB9, with ICS and in the assay on N140 was “inactive” each time. Further, the Potency result in the assay on SC27B and with TAB165 was “inactive” throughout.
Consider `CO/N=C(/C(=O)N[C@@H]1C(=O)N2C(C(=O)O)=C(CSc3nc(C)c(CC(=O)O)s3)CS[C@H]12)c1csc(N)n1`, for which the Potency entry with AA1029, in the assay on ATS95, in the assay with C2A, in the assay on CP211, in the assay with CP215 and in the assay on CP217 was “inactive” in each case. For the same compound, the Potency entry in the assay on CP250, in the assay on CP252, in the assay on CP256, with CP260, in the assay on CP262 and with CP265 was “inactive” in each case. For the same compound, the Potency result with CP291, with CP315, in the assay on Dd2, in the assay on FAB9, with ICS and in the assay with N140 was “inactive” each time. The Potency entry with SC27B and in the assay with TAB165 was “inactive” throughout.
As to `C=CC1CN2CCC1CC2[C@@H](O)c1ccnc2ccc(OC)cc12` (stereo not given in full), the Potency is 282 nM (active) in the assay on AA1029; 251 nM (active) in the assay on ATS95; 891 nM (active) with C2A; 675 nM (active) in the assay on CP211; 478 nM (active) in the assay with CP215; 501 nM (active) in the assay with CP217. For the same compound, the Potency is 891 nM (active) in the assay with CP250; 355 nM (active) in the assay on CP252; 891 nM (active) in the assay on CP256; 355 nM (active) in the assay with CP260; 338 nM (active) with CP262; 355 nM (active) with CP265. Besides, the Potency in the assay with CP291 is 478 nM (active); with CP315, 0.953 µM (active); in the assay on Dd2, 282 nM (active); in the assay with FAB9, 79.4 nM (active); in the assay on ICS, 89.1 nM (active); in the assay with N140 it was 316 nM (active). Also, the Potency with SC27B is 891 nM (active); in the assay on TAB165 it was 251 nM (active).
In the case of `COc1cccc2c1C(=O)c1c(O)c3c(c(O)c1C2=O)C[C@@](O)(C(=O)CO)C[C@@H]3OC1CC(N)C(O)C(C)O1` (stereo not given in full), the Potency with AA1029 was 2240 nM (active); with ATS95 it was 2000 nM (active); with C2A, 2240 nM (active); in the assay with CP211, 1690 nM (active); with CP215, 3790 nM (active); with CP217, 2510 nM (active). For the same compound, the Potency in the assay with CP250 was 2510 nM (active); in the assay with CP252, 2510 nM (active); with CP256 it was 2240 nM (active); in the assay on CP260, 708 nM (active); in the assay with CP262 it was 2390 nM (active); in the assay with CP265, 3980 nM (active). In addition, the Potency in the assay with CP291 was 3380 nM (active); in the assay with CP315, 6.75 µM (active); in the assay on Dd2, 1260 nM (active); with FAB9, 3160 nM (active); in the assay with ICS, 631 nM (active); in the assay with N140 it was 2510 nM (active). In addition, the figures for the Potency in the assay with SC27B and in the assay on TAB165 were 2510 nM (active) and 2240 nM (active), respectively.
On to `CC(C)(C)C(=O)OCC(=O)C1CCC2C3CCC4=CC(=O)CCC4(C)C3CCC12C` (stereo not given), for which the Potency result in the assay on AA1029, with ATS95, in the assay with C2A, in the assay with CP211, in the assay on CP215 and in the assay on CP217 was “inactive” throughout. For the same compound, the Potency entry with CP250, in the assay on CP252, with CP256, with CP260, with CP262 and in the assay with CP265 was “inactive” each time. Moreover, the Potency result in the assay on CP291, in the assay with CP315, with Dd2, with FAB9, in the assay with ICS and in the assay on N140 was “inactive” each time. The Potency result in the assay with SC27B and with TAB165 was “inactive” each time.
On to `COC(c1ccccc1)(c1ccccc1)C(Oc1nc(C)cc(C)n1)C(=O)O` (stereo not given), for which the Potency entry in the assay on AA1029, in the assay on ATS95, in the assay with C2A, with CP211, in the assay on CP215 and in the assay on CP217 was “inactive” throughout. Also, the Potency entry with CP250, with CP252, in the assay with CP256, in the assay with CP260, in the assay with CP262 and in the assay with CP265 was “inactive” throughout. For the same compound, the Potency entry in the assay with CP291, with CP315, in the assay on Dd2, in the assay with FAB9, with ICS and in the assay with N140 was “inactive” each time. In addition, the Potency entry in the assay on SC27B and in the assay with TAB165 was “inactive” throughout.
As to `C=NC(C(=O)NC1C(=O)N2C1SC(C)(C)C2C(=O)O)c1ccccc1` (stereo not given), the Potency result in the assay with AA1029, in the assay on ATS95, with C2A, in the assay on CP211, in the assay with CP215 and in the assay with CP217 was “inactive” throughout. Besides, the Potency entry in the assay with CP250, in the assay on CP252, in the assay with CP256, in the assay on CP260, in the assay on CP262 and with CP265 was “inactive” throughout. The Potency result in the assay on CP291, in the assay on CP315, in the assay with Dd2, in the assay with FAB9, in the assay with ICS and in the assay on N140 was “inactive” throughout. The Potency entry in the assay on SC27B and in the assay with TAB165 was “inactive” each time.
As to `O=C1CC[C@H](C(=O)N[C@@H]2C[C@H]2c2ccccc2)N1`, the Potency entry in the assay on AA1029, in the assay with ATS95, with C2A, in the assay on CP211, in the assay on CP215 and in the assay with CP217 was “inactive” each time. The Potency entry with CP250, in the assay on CP252, with CP256, in the assay with CP260, in the assay with CP262 and in the assay on CP265 was “inactive” in each case. Besides, the Potency entry in the assay with CP291, in the assay on CP315, with Dd2, in the assay with FAB9, in the assay on ICS and with N140 was “inactive” throughout. For the same compound, the Potency result in the assay on SC27B and in the assay on TAB165 was “inactive” throughout.
Consider `NC(C(=O)O)c1ccc(O)cc1` (stereo not given), for which the Potency result in the assay with AA1029, in the assay with ATS95, in the assay on C2A, in the assay on CP211, with CP215 and with CP217 was “inactive” in each case. Besides, the Potency result with CP250, in the assay with CP252, in the assay on CP256, in the assay with CP260, in the assay on CP262 and in the assay with CP265 was “inactive” throughout. Further, the Potency entry in the assay with CP291, in the assay with CP315, in the assay with Dd2, in the assay on FAB9, in the assay on ICS and with N140 was “inactive” throughout. In addition, the Potency result with SC27B and in the assay on TAB165 was “inactive” each time.
For `CC(O)C1CCC2C3CCC4CC(O)CCC4(C)C3CCC12C` (stereo not given), the Potency entry in the assay on AA1029, in the assay on ATS95, in the assay with C2A, with CP211, in the assay on CP215 and in the assay on CP217 was “inactive” throughout. The Potency entry in the assay with CP250, in the assay with CP252, in the assay on CP256, in the assay with CP260, with CP262 and in the assay on CP265 was “inactive” throughout. For the same compound, the Potency entry in the assay with CP291, in the assay with CP315, in the assay with Dd2, in the assay on FAB9, in the assay on ICS and in the assay on N140 was “inactive” each time. Also, the Potency result in the assay with SC27B and with TAB165 was “inactive” each time.
As to `CCCCN1CC(O)C(O)C(O)C1CO` (stereo not given), the Potency result with AA1029, in the assay with ATS95, with C2A, in the assay with CP211, in the assay on CP215 and in the assay with CP217 was “inactive” each time. Besides, the Potency entry in the assay with CP250, with CP252, in the assay on CP256, in the assay with CP260, in the assay on CP262 and in the assay on CP265 was “inactive” each time. Moreover, the Potency result with CP291, with CP315, in the assay with Dd2, in the assay with FAB9, with ICS and in the assay on N140 was “inactive” each time. Further, the Potency result with SC27B and in the assay with TAB165 was “inactive” in each case.

The record behind these values is PubChem BioAssay (NCATS).
